An excerpt weighted towards active compounds, which were near 3.2% of everything screened.
DAGLB inhibitor: diacylglycerol lipase beta (human) inhibition. inhibition, % at 5.17 µM. HEK293T DAGLB membrane lysate, EnzChek fluorogenic substrate. Q8NCG7. 340,000 compounds, 0.059% hits; in the data active = inhibition above about 34%
NadD inh: blocks S. aureus nicotinate mononucleotide adenylyltransferase; 360,000 compounds, 0.78% hits; inhibition, % at 20 µM; purified NadD enzyme, colorimetric absorbance read-out; AID 602399; in the data active = inhibition above about 26%
rCAG RNA binder: binds r(CAG) RNA repeats. AID 651821. r(CAG) RNA repeat, TO-PRO-1 dye displacement fluorescence. inhibition, % at 3 µM. 370,000 compounds, 1.3% hits;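 active = inhibition above the plate cutoff, the mean of all test compounds on that plate plus 3 SD, cut at about 35% in these data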;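 note: higher means more dye released from RNA so lower well fluorescence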
MsrA act: bovine methionine sulfoxide reductase A activation | purified bovine MsrA, absorbance read-out | activation, % at 10.6 µM | 360,000 compounds, 0.3% hits | AID 602163; in the data active = activation above about 7.5%
Pemphigus Ab inh: blocks pemphigus antibody binding to human desmoglein-3. 310,000 compounds, 0.48% hits. DSG3-coupled beads, scFv-anti-DSG3-GFP binding, flow cytometry; hits give low values. binding (percent of control), % at 10 µM. AID 588358;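 active = binding more than 3 SD below its plate's average and above zero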;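 note: hits lower antibody fragment binding to DSG3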
MsrA inhibitor: inhibitors of bovine MsrA. 360,000 compounds, 0.75% hits. purified bovine MsrA, absorbance read-out. inhibition, % at 15.5 µM; in the data active = inhibition above about 4.5%
NadD inh conf: confirmation of Staphylococcus aureus NadD inhibitors; 2,000 compounds, 13% hits; purified S. aureus NadD, colorimetric enzyme assay; shares compounds with NadD inh; inhibition, % at 20 µM; in the data active = inhibition mostly above about 42%, no sharp cut-off; inactive = mostly below about 42%
Of the large screens only hits and unclear results are named; the others gave an inactive call (follow-up assays come after a bar, where shown).

CC(C)[C@@H]1NC(=O)[C@@H]2CSCCS(=O)(=O)N2C1=O	none (no result: DAGLB inhibitor, NadD inh, MsrA act, Pemphigus Ab inh)
Cc1cscc1-c1ccc(C(=O)Nc2c(C)cccc2C)o1	NadD inh 31 (no result: DAGLB inhibitor, Pemphigus Ab inh) | NadD inh conf inactive
N#C/C(=C\c1ccc(Cl)cc1)c1n[nH]c(Cn2cncn2)n1	none
C=CCn1c(O)c(C2=c3ccccc3=NC2=O)s/c1=N/c1nccs1	NadD inh 32.8, Pemphigus Ab inh 80.8 | NadD inh conf inactive
CCCCN1CCN(C(=O)C2CCN(S(=O)(=O)c3ccc4[nH]c(=O)oc4c3)CC2)CC1	none (no result: DAGLB inhibitor, NadD inh, MsrA act, Pemphigus Ab inh, MsrA inhibitor)
O=C(NNS(=O)(=O)c1ccc2ccccc2c1)c1cc(-c2ccccn2)nc2ccccc12	NadD inh 45.4 | NadD inh conf 49.2
O=S(=O)(c1ccc(Cl)s1)N1CCC(c2cn3ccccc3n2)CC1	none (no result: DAGLB inhibitor, NadD inh, MsrA act, Pemphigus Ab inh, MsrA inhibitor)
CCn1c2ccccc2c2cc(NC(=O)COC(=O)c3cc(Cl)c(N)cc3OC)ccc21	NadD inh 36 | NadD inh conf inactive
CC1(C(=O)NC2CCCC2)CCC(=O)N1CCCn1ccnc1 (stereo not drawn)	none (no result: DAGLB inhibitor, Pemphigus Ab inh)
Fc1ccc(-[n+]2nc(Nc3ccccc3)sc2-c2c3ccccc3cc3ccccc23)cc1	none
CCCCC(CC)C(=O)Nc1cc(C(=O)NCCC)ccc1N1CCC2(CC1)CC(c1cccc(Br)c1)=NO2 (stereo not drawn)	NadD inh 30.6 | NadD inh conf inactive
Cc1cccc(N2CCN(C3=NC(=O)/C(=C\c4cn[nH]c4-c4ccccc4)S3)CC2)c1	none
Fc1cccc(-c2cc3nc4c(c(N5CCOCC5)n3n2)CCCC4)c1	none
O=C(CNc1ccc2ccccc2c1)N/N=C/c1cc2ccccc2nc1Cl	NadD inh 40 | NadD inh conf inactive
COc1ccc(-c2nn(-c3ccccc3)cc2/C=C2/SC(=S)N(CCC(=O)O)C2=O)cc1	none
COc1ccc(-c2cc(C#N)nc(N3CCNCC3)n2)cc1	NadD inh 44.9 | NadD inh conf inactive
COc1ccc(Cn2c(SCc3ccc(C)cc3)nc3cc(OC)c(OC)cc3c2=N)cc1Cl	NadD inh 51 | NadD inh conf inactive
O=C(c1cscn1)N1CCC(Oc2cccnc2)CC1	none (no result: DAGLB inhibitor, NadD inh, MsrA act, Pemphigus Ab inh, MsrA inhibitor)
Cc1ccc(-c2nnc(SCC(=O)N/N=C/c3c(C)nn(-c4ccccc4)c3C)n2-c2ccc(C)cc2)cc1	NadD inh 30 | NadD inh conf inactive
COc1ccc(CN(C)C(=O)/C=C/[C@H]2O[C@@H](n3cc(C)c(=O)[nH]c3=O)C[C@@H]2O)cc1OC	none (no result: DAGLB inhibitor, Pemphigus Ab inh)
Brc1ccc(-c2csc(Nc3nc(-c4ccc(Br)cc4)cs3)n2)cc1	NadD inh 30 | NadD inh conf inactive
C/C(=N/NC(=O)Cc1cccs1)c1cccc([N+](=O)[O-])c1	none (no result: DAGLB inhibitor, NadD inh, MsrA act, Pemphigus Ab inh, MsrA inhibitor)
O=C(NC1CCCCN(Cc2cccc(F)c2)C1=O)c1cccc(F)c1 (stereo not drawn)	none (no result: DAGLB inhibitor, NadD inh, MsrA act, Pemphigus Ab inh, MsrA inhibitor)
Cc1cccc(CNC(=O)c2sc(=O)n(Cc3ccc(S(C)(=O)=O)cc3)c2C)c1	none (no result: DAGLB inhibitor, Pemphigus Ab inh)
CC(C)(C)c1ccc(C2CC2C(=O)N/N=C\c2cc3ccccc3nc2Cl)cc1 (stereo not drawn)	NadD inh 36 (no result: Pemphigus Ab inh) | NadD inh conf inactive
CN(CC(=O)O)S(=O)(=O)c1ccc(F)cc1	none
CCOc1cc(/C=N/N=C2/NC(=O)C(CC(=O)O)S2)ccc1OCc1ccc(Cl)cc1Cl (stereo not drawn)	none (no result: rCAG RNA binder, MsrA inhibitor)
O=C(Nn1c(SCc2cccc([N+](=O)[O-])c2)nc2ccccc2c1=O)c1ccccc1	none
N#CCC[C@H]1CC[C@]2(CCCN(C(=O)C3CCCCC3)C2)O1	none (no result: DAGLB inhibitor, NadD inh, MsrA act, Pemphigus Ab inh, MsrA inhibitor)
CCCCC(CC)C(=O)Nc1cc(C(=O)NCc2ccc(C)cc2)ccc1N1CCC2(CC1)CC(c1ccccc1)=NO2 (stereo not drawn)	NadD inh 32.8 | NadD inh conf inactive
COc1ccc(NC(=O)CSCC(=O)Nc2ccc(S(=O)(=O)N3CCCCC3)cc2)cc1	none
Cc1cc2cc(CNC(=O)Nc3cccc(Cl)c3)ccc2n1C	NadD inh 34.4 | NadD inh conf inactive
Cc1ccc(CNC(=O)c2ccc(N3CCC4(CC3)CC(c3cccc(Br)c3)=NO4)c(NC(=O)c3ccc(Cl)c([N+](=O)[O-])c3)c2)cc1	NadD inh 34 | NadD inh conf inactive
CCN(CC)CCN1CCN(c2cncc(-c3ccc4ccccc4c3)n2)CC1	none (no result: DAGLB inhibitor, Pemphigus Ab inh)
Cc1ccc(C)c(S(=O)(=O)N2CCC(c3nc4c(nnn4Cc4ccc5c(c4)OCCO5)c(=O)[nH]3)CC2)c1	NadD inh 46 | NadD inh conf inactive
O=C(c1cc(F)ccc1F)N1CCC(Oc2cccnc2)CC1	none (no result: DAGLB inhibitor, NadD inh, MsrA act, Pemphigus Ab inh, MsrA inhibitor)
COc1ccccc1NC(=O)C(=O)NNC(=O)COc1ccc2ccccc2c1	NadD inh 33.6 | NadD inh conf inactive
CCOC(=O)[C@]12CCCC=C1N(Cc1ccc(OC)cc1)C(=O)[C@@H]2CC(=O)NCCC(C)C	none (no result: DAGLB inhibitor, NadD inh, MsrA act, Pemphigus Ab inh, MsrA inhibitor)
Cc1ccc(CS(=O)(=O)c2ncc(Cl)c(C(=O)Nc3nnc(C(C)C)s3)n2)cc1	none
COC(=O)[C@@]12C[C@@H](CC(=O)NCCc3ccccc3OC)C(=O)N(CCc3ccc(OC)c(OC)c3)C1=CCC(C)(C)C2	none (no result: DAGLB inhibitor, NadD inh, MsrA act, Pemphigus Ab inh)
O=C(c1cc(-c2cccc(Cl)c2)nc2ccccc12)N1CCN(c2ccccn2)CC1	none
CC(C)(C)c1ccc(Oc2cccc(C3CC(=O)C(C4NCCc5ccccc54)C(=O)C3n3cncn3)c2)cc1 (stereo not drawn)	NadD inh 40.5 (no result: Pemphigus Ab inh) | NadD inh conf inactive
C=Cc1ccc(C(=O)Nc2nnc(-c3cccnc3)s2)cc1	none (no result: DAGLB inhibitor, NadD inh, MsrA act, Pemphigus Ab inh, MsrA inhibitor)
CCC(C)N(C(=O)CN1C(=O)C2CCCCN2C(=O)c2ccccc21)C(C)CC (stereo not drawn)	none (no result: DAGLB inhibitor, NadD inh, MsrA act, Pemphigus Ab inh, MsrA inhibitor)
CCCn1cnc2c(Sc3c([N+](=O)[O-])ncn3C)nc(N)nc21	none
Cc1ccc(NC(=O)c2cc(S(=O)(=O)N3CCOCC3)cn2C)cc1Cl	none
O=C(/C=C/NNC(=O)c1cccc(Br)c1)c1cccc(Br)c1	NadD inh 29.8 | NadD inh conf inactive
COc1ccc(C(=O)Nn2c(SCc3cccc([N+](=O)[O-])c3)nc3ccccc3c2=O)cc1	NadD inh 27.8 | NadD inh conf inactive
COc1ccc(C(=O)OCc2c(F)cccc2Cl)cc1S(=O)(=O)N1CCOCC1	none (no result: Pemphigus Ab inh)
O=C(COc1ccc(F)cc1Br)NCCCN1CCCC1=O	none
O=C(NN=Cc1c(F)c(F)c(F)c(F)c1F)c1ccc(NS(=O)(=O)c2cccs2)cc1	none
COc1ccc(/C=C2\SC(=S)N(N3CCOCC3)C2=O)c(OC)c1	none
CCOc1ccc(N2C(=O)C3Sc4[nH]c(=O)sc4C(/C=C/c4ccccc4)C3C2=O)cc1 (stereo not drawn)	NadD inh 32.0, rCAG RNA binder 57.2 | NadD inh conf inactive

Source: PubChem
